A word on the inhibition: it is the drop in the measured response relative to a control, in per cent.

This is an account of results in PubChem BioAssay.

Each structure is given as a SMILES string. Unmarked numbers belong to inactive results. For some of these results: Measured potencies and affinities stand elsewhere. The source made the active and inactive calls. Unless noted, how the calls were made is not given here.

Test [1] can be described thus: antimalarial activity against Dd2 strain (AID 2302;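 active means growth inhibition above 50% at the single 2 µM test dose, taken to imply half-maximal potency below 2 µM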;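 further: 0% = DMSO untreated growth and 100% = chloroquine plus artemisinin killed control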). The following applies: P. falciparum Dd2 in RBCs, LDH growth readout, 72 h; at 2 µM; active compounds read high.
Test [2] can be described thus: human hepatoma cell viability loss – ATP luminescence, cytotoxicity control for P. falciparum antimalarial project, primary screen (AID 2303;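 active means inhibition above 50%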;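 further: 0% = DMSO wells and 100% = digitonin-killed cells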). To be noted: HepG2 viability, 24-48 h, at 10 µM, active compounds read high.
Test [3] concerns the target L-lactate dehydrogenase (Plasmodium falciparum (isolate CDC / Honduras)) (UniProt Q27743). The test is described as follows: PfLDH activity inhibition – cell lysate, 3D7 strain, counter-screen for P. falciparum growth inhibition project (AID 2304).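 Further: 0% = vehicle and 100% = reference inhibitor.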 To be noted: P. falciparum 3D7 crude extract, LDH APAD/NBT absorbance; at 2 µM; active compounds read high.
The nature of test [4]: inhibition of 3D7 malaria parasite growth – strain 3D7 (AID 2306).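 Further: 0% = DMSO wells and 100% = chloroquine plus artemisinin control wells.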 The following applies: P. falciparum 3D7 erythrocytic growth, LDH absorbance, 72 h; at 2 µM; active compounds read high.
The target in test [5] is Calcium-dependent protein kinase 1 (Plasmodium falciparum (isolate 3D7)) (UniProt P62344). The test is described as follows: PfCDPK1 kinase inhibitors, biochemical, TCAMS library (AID 1159585; cut-off not given, nearly all actives have IC50 up to about 0.98 µM;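 further: inhibitors leave more ATP so luminescence rises with inhibition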). To be noted: recombinant PfCDPK1, Kinase-Glo ATP depletion luminescence.
The target in test [6] is Plasmodium falciparum protein kinase 6 (PK6, PF3D7_1337100) (UniProt Q8IDW1). The test is described as follows: PfPK6 kinase inhibitors, biochemical, TCAMS library (AID 1159586). To be noted: recombinant PfPK6, Kinase-Glo ATP depletion luminescence. (In general: Kinase-Glo reads ATP consumption through a luciferase reaction.)
Test [7] deals with Protein kinase 7 (PK7), Plasmodium falciparum 3D7 (PF3D7_0213400) (UniProt Q7YTF7). The test is described as follows: inhibition of Plasmodium PK7 catalytic activity – biochemical, TCAMS antimalarial set, Kinase-Glo luminescence (AID 1159587). The following applies: recombinant PfPK7, Kinase-Glo ATP depletion luminescence.
Test [8] deals with Calcium-dependent protein kinase 4 (Plasmodium falciparum (isolate 3D7)) (UniProt Q8IBS5). The test is described as follows: PfCDPK4 kinase inhibitors, biochemical, TCAMS library (AID 1159588; cut-off not given, nearly all actives have IC50 up to about 0.91 µM). The following applies: recombinant PfCDPK4, Kinase-Glo ATP depletion luminescence.
Sequence of Calcium-dependent protein kinase 4 (Plasmodium falciparum (isolate 3D7)) (Q8IBS5 whole entry, looked up): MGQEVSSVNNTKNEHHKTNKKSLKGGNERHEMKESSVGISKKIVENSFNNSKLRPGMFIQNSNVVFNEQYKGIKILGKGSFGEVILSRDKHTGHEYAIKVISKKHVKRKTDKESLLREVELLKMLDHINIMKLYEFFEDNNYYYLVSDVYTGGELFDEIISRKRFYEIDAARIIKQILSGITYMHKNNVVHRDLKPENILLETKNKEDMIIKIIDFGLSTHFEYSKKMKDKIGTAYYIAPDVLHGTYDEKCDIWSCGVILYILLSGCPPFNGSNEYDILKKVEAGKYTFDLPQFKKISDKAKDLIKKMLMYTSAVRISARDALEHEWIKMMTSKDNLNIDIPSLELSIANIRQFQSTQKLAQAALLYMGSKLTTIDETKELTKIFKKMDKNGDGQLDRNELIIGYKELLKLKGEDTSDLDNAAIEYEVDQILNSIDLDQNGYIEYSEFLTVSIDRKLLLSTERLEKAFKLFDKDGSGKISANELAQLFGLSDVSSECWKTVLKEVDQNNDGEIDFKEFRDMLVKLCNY

Sequence of Protein kinase 7 (PK7), Plasmodium falciparum 3D7 (PF3D7_0213400) (Q7YTF7 1-343): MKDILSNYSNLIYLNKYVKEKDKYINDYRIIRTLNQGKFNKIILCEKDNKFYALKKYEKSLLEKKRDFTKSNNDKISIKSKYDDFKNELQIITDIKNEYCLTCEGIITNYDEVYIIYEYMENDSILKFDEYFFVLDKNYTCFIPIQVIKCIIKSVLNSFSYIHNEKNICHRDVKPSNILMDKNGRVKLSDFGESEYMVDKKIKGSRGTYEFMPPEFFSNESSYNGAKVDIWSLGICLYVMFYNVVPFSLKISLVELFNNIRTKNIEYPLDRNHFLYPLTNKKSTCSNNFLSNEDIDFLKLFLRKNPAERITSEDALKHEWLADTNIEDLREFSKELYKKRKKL
Sequence of Calcium-dependent protein kinase 1 (Plasmodium falciparum (isolate 3D7)) (P62344 whole entry, looked up): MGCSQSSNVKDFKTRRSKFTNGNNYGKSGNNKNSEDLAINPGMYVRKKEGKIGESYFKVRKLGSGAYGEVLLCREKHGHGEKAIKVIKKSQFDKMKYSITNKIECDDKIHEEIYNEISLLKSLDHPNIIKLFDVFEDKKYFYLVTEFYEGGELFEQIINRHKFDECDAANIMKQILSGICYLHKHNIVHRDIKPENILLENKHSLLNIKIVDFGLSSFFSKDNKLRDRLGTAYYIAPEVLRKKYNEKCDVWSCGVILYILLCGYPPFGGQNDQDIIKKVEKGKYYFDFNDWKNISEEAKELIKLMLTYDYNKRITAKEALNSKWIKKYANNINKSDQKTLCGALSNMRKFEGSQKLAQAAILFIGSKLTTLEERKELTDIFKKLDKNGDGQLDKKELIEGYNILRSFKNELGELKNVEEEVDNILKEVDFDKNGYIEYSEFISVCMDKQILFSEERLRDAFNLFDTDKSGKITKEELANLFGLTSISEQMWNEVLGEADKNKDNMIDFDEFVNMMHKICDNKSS
Sequence of Plasmodium falciparum protein kinase 6 (PK6, PF3D7_1337100) (Q8IDW1 1-305): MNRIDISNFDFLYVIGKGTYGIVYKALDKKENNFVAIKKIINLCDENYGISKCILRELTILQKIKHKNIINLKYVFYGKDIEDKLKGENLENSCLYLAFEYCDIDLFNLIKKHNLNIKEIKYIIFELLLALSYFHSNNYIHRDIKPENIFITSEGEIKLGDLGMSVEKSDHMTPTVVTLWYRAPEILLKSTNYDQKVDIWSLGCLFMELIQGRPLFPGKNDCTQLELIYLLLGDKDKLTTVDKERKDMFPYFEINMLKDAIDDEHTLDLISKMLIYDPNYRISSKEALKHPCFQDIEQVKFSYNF
Sequence of L-lactate dehydrogenase (Plasmodium falciparum (isolate CDC / Honduras)) (Q27743 whole entry, looked up): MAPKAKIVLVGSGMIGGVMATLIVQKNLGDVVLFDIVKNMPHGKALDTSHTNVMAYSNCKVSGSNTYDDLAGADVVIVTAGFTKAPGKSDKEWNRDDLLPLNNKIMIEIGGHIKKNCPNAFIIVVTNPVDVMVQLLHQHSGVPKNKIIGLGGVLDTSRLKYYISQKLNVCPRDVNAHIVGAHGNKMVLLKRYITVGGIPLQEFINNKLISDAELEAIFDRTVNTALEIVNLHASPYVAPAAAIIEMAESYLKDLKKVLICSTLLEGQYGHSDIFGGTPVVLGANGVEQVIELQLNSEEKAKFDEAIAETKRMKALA

Consider `O=C(Nc1cc(Cl)cc(Cl)c1)N[C@H]1CCN(CCCCCNC(=O)[C@@H]2C[C@H]2c2ccc(Cl)c(Cl)c2)C1`, for which the growth inhibition in test [1] was -3%; in test [4] it was 99% (active). Moreover, the inhibition in test [2] was 49%; in test [3] it was 3%. Further, the outcome in test [5], in test [6], in test [7] and in test [8] was inactive.

Turning to `O=C(NCCCCN1CCN(c2cccc3c2OCCO3)CC1)c1ccc(NC(=O)c2cc(Cl)cc(Cl)c2)cc1`, the growth inhibition in test [1] is 89% (active); in test [4], 101% (active). The inhibition in test [2] was 21%; in test [3], -3%. Also, the outcome in test [5], in test [6], in test [7] and in test [8] was inactive.

Turning to `Cc1c(-c2cccc(NC(=O)C(C)(C)Oc3ccc(Cl)cc3)c2)nc2ncccn12`, the growth inhibition in test [1] is 95% (active); in test [4], 98% (active). The figures for the inhibition in test [2] and in test [3] were 0% and -3%, respectively. Further, the result in test [5], in test [6], in test [7] and in test [8] was inactive.

For `CCCN(C(=O)c1ccccc1C)c1nnc(-c2ccccc2C)s1`, the growth inhibition was 65% (active) in test [1] and 90% (active) in test [4]. In addition, the inhibition is 16% in test [2] and -7% in test [3]. Moreover, the result in test [5], in test [6], in test [7] and in test [8] was inactive.

As for `Cc1cccc2[nH]c(-c3cccc(-c4cccc(NC(=O)COc5ccccc5C(N)=O)c4)c3)nc12`, the values for the growth inhibition in test [1] and in test [4] were 88% (active) and 100% (active), respectively. Also, the inhibition in test [2] was 22%; in test [3] it was -2%. The result in test [5], in test [6], in test [7] and in test [8] was inactive.

Turning to `O=C(Cc1ccccc1)NC(CCN1CCC(O)(c2cccc(C(F)(F)F)c2)CC1)c1ccc(Cl)c(Cl)c1` (stereo not given), the growth inhibition in test [1] is 32%; in test [4] it was 96% (active). The inhibition was 25% in test [2] and 1% in test [3]. Further, the outcome in test [5], in test [6], in test [7] and in test [8] was inactive.

`COc1ccc(OC)c(-c2ccc(O)c(CNCC(C)c3ccccc3)c2)c1` (stereo not given): the values for the growth inhibition in test [1] and in test [4] were 96% (active) and 98% (active), respectively. For the same compound, the results for the inhibition in test [2] and in test [3] were 26% and -2%, respectively. The outcome in test [5], in test [6], in test [7] and in test [8] was inactive.

Take `Cc1c(C)n(Cc2ccccc2)c2ncnc(OC3CCN(CC(=O)NCC4CC4)CC3)c12`: the results for the growth inhibition in test [1] and in test [4] were 79% (active) and 92% (active), respectively. Moreover, the inhibition in test [2] was 17%; in test [3] it was -3%. Moreover, the outcome in test [5], in test [6], in test [7] and in test [8] was inactive.

As to `Cc1c(-c2cccc(Br)c2)[nH]c2nc(N)nc(N)c12`, the growth inhibition in test [1] is 61% (active); in test [4], 100% (active). Besides, the values for the inhibition in test [2] and in test [3] were 8% and -4%, respectively. Besides, the result in test [5], in test [6], in test [7] and in test [8] was inactive.

As for `O=C(Cc1ccccc1)NC(c1ccco1)c1cc(Cl)c2cccnc2c1O` (stereo not given), the values for the growth inhibition in test [1] and in test [4] were 93% (active) and 89% (active), respectively. The inhibition in test [2] was 44%; in test [3] it was -1%. The result in test [5], in test [6], in test [7] and in test [8] was inactive.

As for `Cc1cc(CNCCCCCCNCc2ccc(-c3ccccc3)cc2)ccc1O`, the growth inhibition was -2% in test [1] and 98% (active) in test [4]. Also, the inhibition in test [2] is 90% (active); in test [3], -3%. For the same compound, the result in test [5], in test [6], in test [7] and in test [8] was inactive.

For `NC(=O)C1CCN(Cc2cccc(-c3cccc(-c4nc5ccc(F)cc5[nH]4)c3)c2)CC1`, the growth inhibition is 7% in test [1] and 100% (active) in test [4]. Moreover, the inhibition in test [2] is 15%; in test [3], 3%. Further, the result in test [5], in test [6], in test [7] and in test [8] was inactive.

As to `CC(C)N(Cc1ccccc1)C(=O)CN1C(=O)COc2ccc(S(=O)(=O)N3CCCCCC3)cc21`, the growth inhibition in test [1] and in test [4] was 99% (active) throughout. Also, the inhibition was -11% in test [2] and -3% in test [3]. Also, the result in test [5], in test [6], in test [7] and in test [8] was inactive.

For `CCN(CCCN1CCCCC1)c1cc(C)nc(Nc2ccc(Cl)cc2C)n1`, the growth inhibition in test [1] is 46%; in test [4], 95% (active). In addition, the inhibition in test [2] was 44%; in test [3], 2%. Moreover, the result in test [5], in test [6], in test [7] and in test [8] was inactive.

In the case of `Cc1cccc(CN2CCCN(Cc3ccc(C(=O)Nc4ccc(Cl)cc4)cc3)CC2)c1`, the growth inhibition in test [1] is 17%; in test [4], 92% (active). In addition, the inhibition is 54% (active) in test [2] and 3% in test [3]. The result in test [5], in test [6], in test [7] and in test [8] was inactive.

On to `COc1cc(CNCCCCCCNCc2cc(OC)c3ccccc3c2OC)c(OC)c2ccccc12`, for which the growth inhibition in test [1] is 40%; in test [4] it was 102% (active). Besides, the inhibition was 99% (active) in test [2] and -2% in test [3]. The result in test [5], in test [6], in test [7] and in test [8] was inactive.

For `COc1ccc(N2CCN(C(CNC(=O)C3CCCCC3)c3ccc4c(c3)OCO4)CC2)cc1` (stereo not given), the growth inhibition is 83% (active) in test [1] and 92% (active) in test [4]. Moreover, the inhibition in test [2] was 1%; in test [3], -1%. Besides, the result in test [5], in test [6], in test [7] and in test [8] was inactive.

As for `Cc1cc(CN2CCC(C(=O)Nc3ccc(-c4nc5ccccc5[nH]4)cc3)CC2)oc1C`, the growth inhibition was 9% in test [1] and 95% (active) in test [4]. The inhibition was -7% in test [2] and -4% in test [3]. Moreover, the result in test [5], in test [6], in test [7] and in test [8] was inactive.

Take `CC(C)(C)c1cc([N+](=O)[O-])cc(C(=O)Nc2ccccc2C(F)(F)F)c1O`: the growth inhibition in test [1] is 99% (active); in test [4] it was 96% (active). For the same compound, the inhibition in test [2] is 74% (active); in test [3], 5%. The outcome in test [5], in test [6], in test [7] and in test [8] was inactive.

On to `O=C(Nc1ccc(Cl)cc1F)N[C@H]1CCN(CCCCCNC(=O)[C@@H]2C[C@H]2c2ccc(Cl)c(Cl)c2)C1`, for which the growth inhibition was -3% in test [1] and 87% (active) in test [4]. The values for the inhibition in test [2] and in test [3] were 29% and 3%, respectively. The outcome in test [5], in test [6], in test [7] and in test [8] was inactive.
